# The campaign covered roughly 410,000 compounds. About 5,000 (1.2%) were called active. Another 13% or so got no clear call; they are omitted. Calls come from the whole dose curve; as a rule, active = well fitted inhibition curve with a large enough effect; inconclusive = small, poorly fitted or top-dose-only effect; inactive = no such curve, though single readings can be large or run the other way. This excerpt belongs to a sample that is enriched for actives.
# Assay: qHTS for Inhibitors of TGF-b; note: nearly all actives have a fitted effect of over 65% in size
# Details: HepG2 CAGA-GFP TGF-b/SMAD3 reporter, GFP fluorescence, 18 h, TGF-beta stimulated, 500 pg/mL final; series mostly up to 46.1 µM; activity, negative = inhibition: at the top concentration
# Summary of the method: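 First, reporter cells (HEPG2 CAGA-GFP) rested 2 h at 37 degrees C. Next, compounds were pinned in and TGF-beta added to 500 pg/mL final. After 18 h, GFP was imaged per cell and summed per well.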
# % is set by controls: 0 for no effect and ±100 for the full control effect; potency is the fitted concentration of half-maximal effect.
Compound,"activity, negative = inhibition",Potency
O=C(Cn1ncc2c3ccccc3n(Cc3ccccc3)c2c1=O)NC1CCCCCC1,-2.78% (inactive),
COc1ccc(-c2cn3nc(N4CCC(C(=O)Nc5cccc(C)c5C)CC4)sc3n2)cc1,0% (inactive),
Oc1ccc(Cl)cc1C1C=C(c2ccc3c(c2)OCO3)NC(c2ccc(F)c(Br)c2)N1 (configuration not stated),,10 µM (active)
COC(=O)c1cc(Oc2ccc(S(=O)(=O)N3CCOCC3)cc2[N+](=O)[O-])cc(C(=O)OC)c1,-15.1% (inactive),
CCCC12CN3CC(CCC)(CN(C1)C3c1c[nH]c3ccc(OC)cc13)C2=O (configuration not stated),3.08% (inactive),
Cc1ccc(C(=O)Nc2ccc(OCc3cc(=O)n4c(C)csc4n3)cc2)cc1,-8.38% (inactive),
C=COC(=O)N1CCN(/[N+]([O-])=N/Oc2ccc([N+](=O)[O-])cc2[N+](=O)[O-])CC1,,10 µM (active)
O=C(/C=C/Nc1ccccc1)c1cnc(-c2ccccc2)s1,1.26% (inactive),
Cc1cccc(CC(=O)Nc2cccc(-c3cn4cccnc4n3)c2)c1,-7.3% (inactive),
S=C(NCC1COc2ccccc2O1)Nc1ccc(Br)cc1 (configuration not stated),,22.4 µM (active)
Cc1oc(-c2ccccc2)nc1Cn1c(SCc2cccc(C(F)(F)F)c2)nc2cccnc21,,15.8 µM (active)
O=C1COc2ccc(-c3csc(-c4ccc(Cl)cc4)n3)cc2N1,4.59% (inactive),
Cc1ccc(-c2nc(S(=O)(=O)c3ccc(C)cc3)c(N3CCCCCC3)o2)cc1,9.54% (inactive),
COc1cc(CN(C(=O)c2ccccc2Br)c2ccccn2)cc(OC)c1OC,-7.28% (inactive),
CCn1c(=O)c(=O)n(CC)c2cc(S(=O)(=O)N3CCc4ccccc43)ccc21,8.33% (inactive),
CCc1ccc(CNC(=O)c2cc3cc4ccc(OC)cc4nc3o2)cc1,1.92% (inactive),
O=c1[nH]c2cc(Br)ccc2n2cccc12,3.58% (inactive),
COc1ccc(OC)c(-c2csc(-c3c(N)c(C(=O)c4ccccc4)n4ccccc34)n2)c1,9.43% (inactive),
CCOC(=O)c1cc2c(n(-c3ccc(C)cc3)c1=O)CCCC2=O,4.92% (inactive),
Cc1ccc(Nc2nc(-c3ccc(O)cc3O)cs2)nc1,,12.6 µM (active)
C=C1C(=O)[C@]23C[C@H]1CCC2[C@@]1(C)C(C[C@@H]3O)[C@](C)(C(=O)O)CC[C@@H]1O (some centres not stated),,10 µM (active)
Cc1noc(C)c1NC(=O)Nc1ccc2c(c1)C(=O)N([C@H](C)CO)C[C@H](C)[C@@H](CN(C)C(=O)Nc1ccccc1)O2,-2.4% (inactive),
Cc1ccccc1C(=O)Nc1cc(C)c(O)c(-c2nc3ccccc3o2)c1,-8.84% (inactive),
O=C(NCc1ccc2c(c1)OCO2)C12CC3CC(CC(C3)C1)C2,-11.2% (inactive),
Cc1ccc(Cn2c(CNC(=O)Cc3cccc(C)c3)nc3cccnc32)cc1,-23% (inactive),
Cc1ccc(NC(=O)C(=O)NCC(c2cccnc2)N2CCOCC2)cc1 (configuration not stated),-20.2% (inactive),
COc1ccc(N/C=C(\C2OC(=O)c3ccccc32)[N+](=O)[O-])cc1 (configuration not stated),0% (inactive),

# — PubChem BioAssay AID588855 (National Center for Advancing Translational Sciences (NCATS), 2011)
